# The list is not random: actives were taken first. Their share in the collection is about 4.7%.
# TRHR agonist – TRH receptor (human) agonism | P34981 | TRHR cells, calcium flux fluo-8, FDSS agonist mode | activation, % at 2 µM | 360,000 tested, 0.18% active | AID 493084; further: 0% is about no effect
# Target sequence (P34981 whole entry, looked up): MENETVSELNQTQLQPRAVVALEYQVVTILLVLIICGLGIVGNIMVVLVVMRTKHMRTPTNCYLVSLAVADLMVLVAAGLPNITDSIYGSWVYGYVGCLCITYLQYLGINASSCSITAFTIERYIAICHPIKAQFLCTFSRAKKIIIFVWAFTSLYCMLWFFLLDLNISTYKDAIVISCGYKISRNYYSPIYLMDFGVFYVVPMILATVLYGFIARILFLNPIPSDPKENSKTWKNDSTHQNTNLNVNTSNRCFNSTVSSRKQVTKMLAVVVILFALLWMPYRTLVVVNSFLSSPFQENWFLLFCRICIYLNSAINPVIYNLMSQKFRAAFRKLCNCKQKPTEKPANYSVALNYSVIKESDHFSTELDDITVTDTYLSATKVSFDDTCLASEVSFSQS
#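 Read-out: compound-evoked intracellular calcium rise in TRHR cells, fluo-8 dye, kinetic FDSS fluorescence at 1 s/cycle following a 10-cycle baseline. Cells cultured overnight before dye loading (30 min–1.5 h, RT).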
# D1 potentiator – enhances dopamine response at the human D1 receptor; P21728; HEK293 TREx D1 cells, calcium flux, dopamine EC20 potentiation; potentiation, % at 10 µM; 360,000 tested, 0.036% active; in the data active means potentiation above about 30%; further: 0% is about no effect
# D1 antagonist – human D1 dopamine receptor antagonism | P21728 | HEK293 TREx D1 cells, calcium flux, dopamine EC80; active compounds read low | activity change, negative = inhibition, % at 10 µM | 360,000 tested, 3.2% active; in the data active means activity change below about -30%; further: on the % scale 0 is the no-effect control and ±100 the full control effect
#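 Tetracycline-induced HEK293 T-REx cells with force-coupled D1 receptor were loaded with a no-wash calcium dye. Compound was added after a 10 s baseline and read kinetically for 180 s; EC80 dopamine was then added and calcium flux followed another 180 s.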
# D1 agonist – agonists of human D1 dopamine receptor; 360,000 tested, 1% active; P21728; AID 504660; activation, % at 2 µM; HEK293 T-REx D1 cells, calcium flux, agonist mode; further: 0% is about no effect
#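 Tetracycline-induced HEK293 TREx D1 cells, force-coupled to calcium signalling, were dye-loaded with a no-wash calcium kit. Compound was pin-added after a 10 s baseline. Fluorescence was read kinetically at 1 cycle/s for 180 s, with calcium rises flagged as agonism.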
# TRHR enhancer – allosteric enhancers of human TRH receptor; TRHR cells, fluo-8 calcium fluorescence, EC20 TRH enhancement; 360,000 tested, 0.66% active; enhancement, % at 2 µM; in the data active means enhancement above about 30%; further: 0% is about no effect
#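 TRHR-expressing cells loaded with fluo-8 calcium dye were read kinetically (ex 480/em 530) during compound addition, then stimulated with an EC20 of TRH (10 nM final). Enhancement of the Gq-mediated intracellular calcium response was scored.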
# The depositor's hits bear a star; / = no result shown. Unless noted, no stated cut-off is given here; in the data, active means activation above about 30%; inactive means the rest.
SMILES,TRHR agonist,D1 potentiator,D1 antagonist,D1 agonist,TRHR enhancer
O=C(OCCN1C(=O)c2cccc3c(N4CCOCC4)ccc(c23)C1=O)c1ccc(Cl)cc1,28.5,0.5,-1.8,92.9*,-2.3
COc1ccc(CNC(=O)CSc2ncc3c(n2)-c2ccc(Cl)cc2N(Cc2ccc(F)cc2)S3(=O)=O)cc1OC,-0.6,-1.1,15.1,0.2,-1.3
CC(=O)c1cccc(NS(=O)(=O)c2c(C)noc2C)c1,0.1,-2.1,-29.0,3.3,-5.3
COc1ccc2oc(=O)cc(CN3CCN(c4ccccc4F)CC3)c2c1,-1.4,0.8,-9.3,0.2,-1.7
Cn1c(=O)c(Nc2ccc(Cl)cc2)c2c3c(cccc31)C(=O)c1ccccc1-2,16.7,7.4,3.9,78.2*,-0.1
Cc1cc(OCCn2cc(C(=O)c3cccs3)c3ccccc32)ccc1Cl,-1.3,-6.0,-0.9,23.0,10.3
Nn1c(SCc2cccc(F)c2)nnc1-c1cccnc1,0.9,-4.7,-31.4*,1.6,1.8
Cc1cccc(NC(=O)COc2cccc3c2CCN(C)C3=O)c1,0.3,-4.2,7.9,11.6,5.6
N#Cc1ccccc1S(=O)(=O)N1CCN(C(=O)Cc2coc3cc(O)ccc23)CC1,0.3,-7.3,-42.8*,0.7,-0.9
COc1ccc(NC(=O)C(C)n2c(C)c3cnn(-c4ccccc4)c(=O)c3c2C)cc1Cl (configuration not stated),3.3,-1.6,8.8,13.6,7.6
CCn1ccc2cc(S(=O)(=O)N3CCC(C(=O)NCc4cccc(Cl)c4)CC3)ccc21,0.1,2.6,9.2,10.8,0.7
COc1cccc(NC(=S)NN2CCN(C)CC2)c1,0.3,-9.7,3.2,0.5,0.9
O=C1/C(=C/c2ccncc2)SC(=S)N1C1CCS(=O)(=O)C1 (configuration not stated),1.3,-0.9,-6.5,0.5,1.2
CC(C)Cn1cnc2c(c(-c3ccccc3)c(-c3ccccc3)n2Cc2ccco2)c1=N,1.0,-2.2,20.2,34.0*,-9.3
O=C(NCc1cccs1)c1cc(-c2ccc(O)cc2)on1,-0.5,-2.3,9.0,49.9*,9.4
CN(C)CCNC(=O)c1cc2c(s1)-c1ccccc1OC2,-0.1,-8.2,-53.5*,121.8*,19.2
CC(=O)Nc1ccc(NC(=O)CSc2nnc(NC(=O)C3CC3)s2)cc1,0.6,-9.5,-23.1,1.1,0.7
CN(C)/C=C1\SC(=S)N(c2ccc(F)cc2)C1=O,2.8,-2.1,-4.0,12.7,22.7
Cc1cccc(-c2nc(C#N)c(NCc3ccco3)o2)c1,-1.1,0.5,-31.0*,1.3,-4.8
Cc1ccc(C(=O)c2oc3ccccc3c2NC(=O)Cc2coc3cc(C)ccc23)cc1,0.6,0.1,10.1,-1.1,0.2
COc1ccccc1-c1noc(-c2ccc(NC(C)C)c([N+](=O)[O-])c2)n1,-0.9,-0.2,4.3,4.3,-4.7
CN1CCN(C(=O)Cn2c(-c3cccs3)cc3ccccc32)CC1,0.1,-0.2,7.4,-0.8,-1.7
CCN(CC)c1nn2c(=O)c(C(=O)NCc3cccc(OC)c3OC)cnc2s1,0.2,-3.4,2.8,0.1,-3.3
Cn1c(SCC(=O)NC2CCCCC2)nnc1-c1cc2cc(Cl)ccc2o1,1.0,12.5,0.3,1.3,4.6
CC(=O)OCC(=O)c1c[nH]c2ccccc12,0.5,-5.8,11.5,0.3,-9.2
SMILES,TRHR agonist,D1 potentiator,D1 antagonist,D1 agonist,TRHR enhancer
COc1ccccc1Nc1c2c(nc3ccccc13)CCC2,0.0,-19.1,-38.1*,6.0,1.6
CN(C)c1nc(N)nc(CSc2nnnn2-c2ccc(F)cc2)n1,0.0,-3.0,6.8,4.4,38.0*
CCOc1cccc(CC(=O)N2CCc3c([nH]c4ccccc34)C2c2ccc(C)cc2)c1OCC (configuration not stated),0.6,-0.3,-6.6,1.9,5.2
CN1CCN(CC(=O)Nc2cc(N(C)C)nc3ccccc23)CC1,0.2,-9.2,-30.8*,3.0,-2.5
O=C(CN1C(=O)CSc2ncccc21)Nc1cccc(Cl)c1,0.1,1.6,11.0,1.5,1.0
Cc1cc(NCc2ccccc2)nc(N2CCOCC2)n1,0.0,-7.3,-91.4*,1.8,-1.0
COc1ccc(NC(=O)Cn2c(=O)oc3cc(S(=O)(=O)N4CCC(C)CC4)ccc32)c(OC)c1,-1.5,-0.2,-9.3,0.2,-7.4
COc1ccccc1CNC(=O)C(CC(C)C)N1Cc2ccccc2C1=O (configuration not stated),-0.5,8.7,-2.1,1.4,0.8
CCc1nc(SCC(=O)N2CCOCC2)c2c(=O)n(C)c(=O)n(C)c2n1,-1.6,0.5,-3.9,4.4,4.7
COc1ccc(-c2cc(C(=O)NCc3ccccc3)no2)cc1OC,-1.0,-0.1,2.0,37.3*,25.4
O=C(Nc1ccc(S(=O)(=O)N2CCOCC2)cc1)c1ccc(Cl)cc1,-1.1,-5.6,-39.7*,5.1,-6.5
CCC(C)NC(=O)CCc1c(C)nc2c(c(C)nn2-c2ccc(C)cc2)c1C (configuration not stated),-0.7,-2.2,-4.6,3.0,9.2
Cc1c(Cl)ccc2c1NC(=O)[C@]21N[C@@H](Cc2ccccc2)[C@H]2C(=O)N(c3ccc(F)cc3)C(=O)[C@H]21,-0.8,16.3,-1.1,33.6*,4.5
CC(C)(O)C#Cc1ccc(C(=O)N2CCN(c3ccccc3)CC2)cc1,0.6,-0.6,-25.4,2.6,34.3*
CCCCOC(=O)c1ccc(OC(=O)c2sc3ncn(Cc4ccccc4Cl)c(=O)c3c2C)cc1,-0.2,-2.3,8.0,2.1,-6.3
COc1ccc(CNS(=O)(=O)c2ccc3c(c2)CC(C)N3C(=O)C2CC2)cc1 (configuration not stated),-0.7,-6.5,-25.3,10.3,-2.1
Cc1nc(-c2ccc(Cl)cc2)sc1CCNC(=O)C(=O)Nc1ccc2c(c1)OCO2,0.4,-1.9,-16.5,4.5,-5.9
c1ccc(-n2ncc3c(NCCN4CCCCC4)ncnc32)cc1,1.2,-2.9,0.8,4.6,3.1
Cc1ccsc1/C=N/NC(=O)c1nnn(-c2nonc2N)c1-c1ccc2c(c1)OCO2,0.4,0.1,0.1,4.8,4.6
Fc1ccc(/C=C\c2nccc3c2[nH]c2ccccc23)cc1,0.1,-3.5,-5.0,-0.2,2.6
CCC(C)[C@H](NC(=O)c1cc2cc(Cl)ccc2n1C)C(=O)N1CCC(C(=O)O)CC1 (some centres not stated),0.4,-0.9,-3.5,0.0,-12.5
COc1cccc(CNC(=O)COC(=O)/C(C#N)=C/c2ccc(N(C)C)cc2)c1,12.9,/,-16.7,74.3*,1.3
